Experimental data from PubChem BioAssay (EPA / NIEHS).
The source made the active and inactive calls. The calls were made as follows: active = hit-call score of the fitted dose curve at least 0.9, where 1 is the maximum; inactive = score below 0.9.

Legend:
Details in all cases: mRNA level, 48 h; actives raise or lower the signal
MYC, MYC (gene 4609) = experiment: LTEA_HepaRG_MYC: Life Technologies and Expression Analysis (LTEA) Assay for MYC using HepaRG (AID 2283518)
Summary of the method: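 HepaRG, ~100,000 cells/well, collagen I; 48 h plating; serum-free induction medium; 48 h dosing, duplicate, 100 uM top, half-log, 0.5% DMSO; total RNA → qRT-PCR MYC; gain/loss fit vs DMSO.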

[1] = read-out: matrix metalloproteinase-3 (MMP3), MMP3 (gene 4314); experiment: LTEA_HepaRG_MMP3: Life Technologies and Expression Analysis (LTEA) Assay for matrix metalloproteinase-3 (MMP3) using HepaRG (AID 2283519)
Summary of the method: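 qRT-PCR read-out of MMP3 mRNA (normalised to three housekeeping genes) in HepaRG liver cells after 48 h chemical exposure; 8-point half-log series, top 100 uM, 0.5% DMSO vehicle. Bidirectional curve fitting against DMSO baseline.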

[2] = read-out: Paternally Expressed 10 (PEG10), PEG10 (gene 23089); experiment: LTEA_HepaRG_PEG10: Life Technologies and Expression Analysis (LTEA) Assay for Paternally Expressed 10 (PEG10) using HepaRG (AID 2283520);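 as to AC50: differentiated HepaRG human liver cells in serum-free induction medium with 0.5% DMSO; PEG10 transcript by qRT-PCR normalised to ACTB GAPDH and POLR2A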
Summary of the method: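 PEG10 transcript measured by Fluidigm qRT-PCR, normalized to three housekeeping genes, in HepaRG cells treated 48 h (highest 100 uM, half-log steps, 0.5% DMSO vehicle). Cells plated 48 h before switching to serum-free induction medium.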

[3] = read-out: Nuclear factor NF-kappa-B p105 subunit (Homo sapiens) (UniProt P19838); experiment: LTEA_HepaRG_NFKB1: Life Technologies and Expression Analysis (LTEA) Assay for Nuclear Factor Kappa B Subunit 1 (NFKB1) using HepaRG (AID 2283521);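 also: differentiated human HepaRG liver cells in serum-free induction medium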
Summary of the method: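 NFKB1 transcript was measured by TaqMan qRT-PCR on Fluidigm arrays, normalised to three housekeeping genes and fitted in both directions against 0.5% DMSO. HepaRG cells were dosed in duplicate for 48 h in serum-free induction medium, eight half-log steps from 100 uM.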

[4] = read-out: Protein phosphatase 2A (PPP2R4), PTPA (gene 5524); experiment: LTEA_HepaRG_PPP2R4: Life Technologies and Expression Analysis (LTEA) Assay for Protein phosphatase 2A (PPP2R4) using HepaRG (AID 2283522)
Summary of the method: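 Expression was quantified by Fluidigm qRT-PCR normalised to three housekeeping genes after 48 h treatment. Human HepaRG cells received an 8-point series from 100 µM downward by half-logs, in duplicate with 0.5% DMSO vehicle and 1 mM phenobarbital as induction control.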

[5] = read-out: Phosphatase and tensin (PTEN), PTEN (gene 5728); experiment: LTEA_HepaRG_PTEN: Life Technologies and Expression Analysis (LTEA) Assay for Phosphatase and tensin (PTEN) using HepaRG (AID 2283523)
Summary of the method: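 HepaRG, 48 h exposure, 8-pt half-log series from 100 uM top, 0.5% DMSO vehicle, duplicates. Readout: Fluidigm qRT-PCR of PTEN transcript; housekeeping normalization (ACTB, GAPDH, POLR2A). Gain or loss fitted relative to DMSO baseline.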

[6] = read-out: solute carrier (SLC22A1), SLC22A1 (gene 6580); experiment: LTEA_HepaRG_SLC22A1: Life Technologies and Expression Analysis (LTEA) Assay for solute carrier (SLC22A1) using HepaRG (AID 2283524);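 as to AC50: differentiated human HepaRG liver cells in serum-free induction medium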
Summary of the method: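 qRT-PCR readout (TaqMan, Fluidigm arrays) of SLC22A1 transcript, normalized to three housekeeping genes; bidirectional curve fit relative to 0.5% DMSO vehicle. Differentiated human HepaRG cells, 48 h chemical exposure, top concentration 100 uM, half-log steps, eight points.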

[7] = read-out: Pyruvate Dehydrogenase Kinase 4 (PDK4), PDK4 (gene 5166); experiment: LTEA_HepaRG_PDK4: Life Technologies and Expression Analysis (LTEA) Assay for Pyruvate Dehydrogenase Kinase 4 (PDK4) using HepaRG (AID 2283525)
Summary of the method: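 HepaRG (human liver line), 48 h chemical exposure, 8-pt half-log CRC top 100 uM, 0.5% DMSO vehicle, duplicates. Readout: TaqMan qRT-PCR of PDK4 mRNA, housekeeping-normalized; gain/loss fit relative to DMSO baseline.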

[8] = read-out: NAD(P)H dehydrogenase [quinone] 1 (NQO1), NQO1 (gene 1728); experiment: LTEA_HepaRG_NQO1: Life Technologies and Expression Analysis (LTEA) Assay for NAD(P)H dehydrogenase [quinone] 1 (NQO1) using HepaRG (AID 2283526)
Summary of the method: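 NQO1 transcript induction or loss measured by TaqMan qRT-PCR, referenced to three housekeeping genes and fitted bidirectionally against 0.5% DMSO. HepaRG cultures exposed 48 h, duplicate, eight-point half-log series, top 100 uM.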

[9] = read-out: Nuclear factor erythroid 2-related factor 2 (Homo sapiens) (UniProt Q16236); experiment: LTEA_HepaRG_NFE2L2: Life Technologies and Expression Analysis (LTEA) Assay for Nuclear factor erythroid 2-related factor 2 (NFE2L2) Transcription Factor using HepaRG (AID 2283527)
Summary of the method: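 HepaRG, 48 h dosing, 8-pt half-log series from 100 uM in 0.5% DMSO, duplicates. Read-out: NFE2L2 mRNA by qRT-PCR (ACTB/GAPDH/POLR2A normalization). Bidirectional curve fit vs DMSO baseline.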

[10] = read-out: Signal transducer and activator of transcription 3 (Homo sapiens) (UniProt P40763); experiment: LTEA_HepaRG_STAT3: Life Technologies and Expression Analysis (LTEA) Assay for Signal transducer and activator of transcription (STAT3) using HepaRG (AID 2283529)
Summary of the method: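 HepaRG, 48 h exposure, 8-pt half-log series (top 100 uM), 0.5% DMSO vehicle, duplicates. Readout: STAT3 transcript by Fluidigm qRT-PCR, housekeeping-normalized; bidirectional fit vs DMSO baseline.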

[11] = read-out: solute carrier (SLCO1B1), SLCO1B1 (gene 10599); experiment: LTEA_HepaRG_SLCO1B1: Life Technologies and Expression Analysis (LTEA) Assay for solute carrier (SLCO1B1) using HepaRG (AID 2283530)
Summary of the method: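 HepaRG, serum-free induction medium, 48 h dosing, 8-pt half-log from 100 uM, 0.5% DMSO vehicle, duplicates. Readout: SLCO1B1 mRNA, qRT-PCR, ACTB/GAPDH/POLR2A normalization; up or down fit vs DMSO.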

[12] = read-out: sulfotransferase 2A1 (SULT2A1), SULT2A1 (gene 6822); experiment: LTEA_HepaRG_SULT2A1: Life Technologies and Expression Analysis (LTEA) Assay for sulfotransferase 2A1 (SULT2A1) using HepaRG (AID 2283531)
Summary of the method: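 Transcript levels of SULT2A1, quantified by qRT-PCR and normalized to three housekeeping genes, serve as the readout. Human HepaRG cultures receive test chemicals for 48 h at up to 100 uM in half-log steps, with 0.5% DMSO vehicle.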

[13] = read-out: Transforming Growth Factor (TGFA), TGFA (gene 7039); experiment: LTEA_HepaRG_TGFA: Life Technologies and Expression Analysis (LTEA) Assay for Transforming Growth Factor (TGFA) using HepaRG (AID 2283532)
Summary of the method: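 qRT-PCR read-out of TGFA transcript, normalized to three housekeeping genes, fitted bidirectionally against 0.5% DMSO baseline. Human HepaRG cultures received chemicals for 48 h at eight half-log concentrations, top 100 uM.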

[14] = read-out: Transforming Growth Factor (TGFB1), TGFB1 (gene 7040); experiment: LTEA_HepaRG_TGFB1: Life Technologies and Expression Analysis (LTEA) Assay for Transforming Growth Factor (TGFB1) Transporter using HepaRG (AID 2283533)
Summary of the method: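 HepaRG, 48 h post-plating, switched to serum-free induction medium; chemicals 100 uM top, half-log, 8 pts, 0.5% DMSO, dup; 48 h exposure; RNA → Fluidigm TaqMan qRT-PCR; norm ACTB/GAPDH/POLR2A; bidirectional fit vs DMSO.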

TIMP1, TIMP1 (gene 7076) = experiment: LTEA_HepaRG_TIMP1: Life Technologies and Expression Analysis (LTEA) Assay for TIMP1 using HepaRG (AID 2283534)
Summary of the method: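 Readout is TIMP1 mRNA level measured by qRT-PCR and normalized to three housekeeping genes. Human HepaRG cells were treated for 48 h in duplicate at eight concentrations up to 100 uM (0.5% DMSO); gain or loss fitted against DMSO.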

[15] = read-out: Tumor necrosis factor receptor 1 (TNFRSF1A), TNFRSF1A (gene 7132); experiment: LTEA_HepaRG_TNFRSF1A: Life Technologies and Expression Analysis (LTEA) Assay for Tumor necrosis factor receptor 1 (TNFRSF1A) using HepaRG (AID 2283535)
Summary of the method: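 Read-out is TNFRSF1A transcript level by TaqMan qRT-PCR, normalized to three housekeeping genes, scored as gain or loss of signal versus 0.5% DMSO. Human HepaRG cells received test chemicals for 48 h at up to 100 uM (half-log series).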

[16] = read-out: Thyroid Hormone Responsive (THRSP), THRSP (gene 7069); experiment: LTEA_HepaRG_THRSP: Life Technologies and Expression Analysis (LTEA) Assay for Thyroid Hormone Responsive (THRSP) using HepaRG (AID 2283536)
Summary of the method: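 qRT-PCR read-out (Fluidigm TaqMan), housekeeping-normalized (ACTB/GAPDH/POLR2A). HepaRG, 48 h chemical exposure, 8-pt half-log series from 100 uM in 0.5% DMSO, duplicates. Bidirectional curve fit vs 0.5% DMSO baseline.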

[17] = read-out: Cellular tumor antigen p53 (Homo sapiens) (UniProt P04637); experiment: LTEA_HepaRG_TP53: Life Technologies and Expression Analysis (LTEA) Assay for Tumor Protein P53 (TP53) using HepaRG (AID 2283537)
Summary of the method: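 TP53 transcript measured by qRT-PCR, normalized to three housekeeping genes, after 48 h treatment of human HepaRG cultures with chemicals from 100 uM downward in half-log steps (0.5% DMSO vehicle, serum-free induction medium). Up- or down-regulation fitted against DMSO.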

[18] = read-out: succinate dehydrogenase complex iron sulfur subunit B (SDHB), SDHB (gene 6390); experiment: LTEA_HepaRG_SDHB: Life Technologies and Expression Analysis (LTEA) Assay for succinate dehydrogenase complex iron sulfur subunit B (SDHB) using HepaRG (AID 2283528)
Summary of the method: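 SDHB transcript level read by TaqMan qRT-PCR, housekeeping-normalised (ACTB, GAPDH, POLR2A), after 48 h chemical treatment of plated HepaRG cells; eight concentrations top 100 uM, half-log steps, 0.5% DMSO, duplicates; fitted both directions against DMSO.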

Measured: AC50

Sequence of Nuclear factor NF-kappa-B p105 subunit (Homo sapiens) (P19838 whole entry, looked up): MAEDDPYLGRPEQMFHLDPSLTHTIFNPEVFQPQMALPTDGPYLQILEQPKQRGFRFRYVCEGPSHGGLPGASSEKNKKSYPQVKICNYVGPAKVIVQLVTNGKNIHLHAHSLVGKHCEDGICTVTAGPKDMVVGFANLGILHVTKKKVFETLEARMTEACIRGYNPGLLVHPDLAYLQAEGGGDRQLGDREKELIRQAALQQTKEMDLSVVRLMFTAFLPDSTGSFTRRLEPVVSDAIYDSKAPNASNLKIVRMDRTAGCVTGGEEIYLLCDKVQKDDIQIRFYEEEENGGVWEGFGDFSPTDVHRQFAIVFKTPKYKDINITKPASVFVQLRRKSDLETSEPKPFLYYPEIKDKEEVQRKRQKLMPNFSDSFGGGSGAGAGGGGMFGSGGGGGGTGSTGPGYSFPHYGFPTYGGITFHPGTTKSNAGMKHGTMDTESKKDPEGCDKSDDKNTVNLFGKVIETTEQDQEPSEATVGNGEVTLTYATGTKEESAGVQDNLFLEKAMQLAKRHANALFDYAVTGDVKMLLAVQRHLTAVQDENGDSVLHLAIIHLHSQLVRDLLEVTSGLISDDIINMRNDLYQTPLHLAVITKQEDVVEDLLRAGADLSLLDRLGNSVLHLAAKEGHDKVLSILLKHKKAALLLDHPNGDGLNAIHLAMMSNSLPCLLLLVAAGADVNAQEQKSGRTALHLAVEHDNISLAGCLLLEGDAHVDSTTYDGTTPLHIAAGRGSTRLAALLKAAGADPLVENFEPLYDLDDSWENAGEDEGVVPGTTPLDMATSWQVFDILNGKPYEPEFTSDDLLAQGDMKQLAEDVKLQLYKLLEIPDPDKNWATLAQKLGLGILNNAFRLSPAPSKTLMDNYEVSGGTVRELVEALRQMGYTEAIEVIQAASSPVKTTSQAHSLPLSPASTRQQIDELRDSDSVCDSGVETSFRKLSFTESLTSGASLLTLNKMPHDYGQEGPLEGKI
Sequence of Nuclear factor erythroid 2-related factor 2 (Homo sapiens) (Q16236 whole entry, looked up): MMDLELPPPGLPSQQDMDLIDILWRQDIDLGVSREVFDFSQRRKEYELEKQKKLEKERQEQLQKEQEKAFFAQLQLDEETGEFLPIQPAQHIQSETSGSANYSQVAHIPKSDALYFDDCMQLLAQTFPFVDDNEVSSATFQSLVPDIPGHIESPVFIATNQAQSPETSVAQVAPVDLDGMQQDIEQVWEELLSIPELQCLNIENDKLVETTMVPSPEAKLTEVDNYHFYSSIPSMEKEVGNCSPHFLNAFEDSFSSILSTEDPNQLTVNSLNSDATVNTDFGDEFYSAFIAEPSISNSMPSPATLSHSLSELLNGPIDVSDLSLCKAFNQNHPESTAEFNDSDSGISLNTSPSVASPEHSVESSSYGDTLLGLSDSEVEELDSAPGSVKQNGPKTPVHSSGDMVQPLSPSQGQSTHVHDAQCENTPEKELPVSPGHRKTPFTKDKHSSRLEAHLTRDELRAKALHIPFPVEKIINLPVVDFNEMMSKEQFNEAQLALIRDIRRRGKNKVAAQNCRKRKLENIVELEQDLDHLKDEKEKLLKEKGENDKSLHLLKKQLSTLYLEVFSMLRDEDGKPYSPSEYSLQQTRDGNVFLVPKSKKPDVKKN
Sequence of Cellular tumor antigen p53 (Homo sapiens) (P04637 whole entry, looked up): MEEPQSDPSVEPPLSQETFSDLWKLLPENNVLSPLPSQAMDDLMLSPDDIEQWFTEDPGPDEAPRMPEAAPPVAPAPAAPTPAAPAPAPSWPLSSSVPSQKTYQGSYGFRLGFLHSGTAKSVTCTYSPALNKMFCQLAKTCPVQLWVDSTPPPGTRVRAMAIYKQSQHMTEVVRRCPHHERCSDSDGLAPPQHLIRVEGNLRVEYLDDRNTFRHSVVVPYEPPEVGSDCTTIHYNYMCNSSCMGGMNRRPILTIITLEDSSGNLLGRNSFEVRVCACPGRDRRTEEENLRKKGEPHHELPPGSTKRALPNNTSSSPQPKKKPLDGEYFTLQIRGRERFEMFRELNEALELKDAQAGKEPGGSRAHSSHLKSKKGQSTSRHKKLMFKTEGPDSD
Sequence of Signal transducer and activator of transcription 3 (Homo sapiens) (P40763 whole entry, looked up): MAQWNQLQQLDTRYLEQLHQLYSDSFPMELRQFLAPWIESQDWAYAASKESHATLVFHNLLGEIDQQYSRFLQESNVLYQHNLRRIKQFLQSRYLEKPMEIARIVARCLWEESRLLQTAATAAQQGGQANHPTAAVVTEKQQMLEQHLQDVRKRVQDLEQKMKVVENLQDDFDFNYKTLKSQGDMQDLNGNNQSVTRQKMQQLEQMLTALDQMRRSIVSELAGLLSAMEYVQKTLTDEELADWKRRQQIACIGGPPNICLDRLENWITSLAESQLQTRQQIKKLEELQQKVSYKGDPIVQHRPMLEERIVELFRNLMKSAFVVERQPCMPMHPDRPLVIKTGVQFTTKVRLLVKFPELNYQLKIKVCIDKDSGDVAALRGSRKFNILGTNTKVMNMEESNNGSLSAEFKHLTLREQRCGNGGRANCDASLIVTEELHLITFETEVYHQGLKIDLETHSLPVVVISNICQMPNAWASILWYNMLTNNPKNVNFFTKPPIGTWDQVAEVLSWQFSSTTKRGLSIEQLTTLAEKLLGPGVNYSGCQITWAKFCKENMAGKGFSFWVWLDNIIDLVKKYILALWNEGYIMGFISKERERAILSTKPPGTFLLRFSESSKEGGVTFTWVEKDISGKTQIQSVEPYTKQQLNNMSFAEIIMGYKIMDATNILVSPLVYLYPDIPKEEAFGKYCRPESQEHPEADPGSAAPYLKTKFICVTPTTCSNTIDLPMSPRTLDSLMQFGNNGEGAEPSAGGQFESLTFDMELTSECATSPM

c1ccc(Nc2ccccc2)cc1
not listed: [18]
inactive: all other assays above

CCC(C)OC(=O)N1CCCCC1CCO (stereo not drawn)
not listed: [6]
inactive: all other assays above

CCOC(=O)NCCOc1ccc(Oc2ccccc2)cc1
active: MYC, MYC (gene 4609) 79.9 µM | [1] 50 µM | [2] 29 µM | [6] 84.9 µM | [11] 93.4 µM | [12] 82.7 µM | [13] 78.6 µM | [16] 75.8 µM | [17] 82.8 µM
inactive: all other assays above
